Rows were chosen to be rich in hits. Some 10% of all compounds tested hit in one or more screens of this group.
HEK cytotox = Cytotoxic Profiling in HEK 293 Cell Line of Diverse Libraries Using Quantitative High-Throughput Screening. AID 1345083, 2018. HEK 293 viability, ATP luminescence (CellTiter-Glo), 48-72 h. Potency, µM (top dose mostly 115 µM), inactives show at the highest dose activity change, negative = cytotoxicity, actives largely listed as inhibitors. 94,000 compounds, 6.6% hits; note: nearly all actives have a fitted effect of over 60% in size
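qHTS cytotoxicity; HEK 293, 250 cells/well; compound pinned; 48 or 72 hr, 37 degree Celsius, 5% CO2, 95% humidity; CellTiter-Glo, 10 min RT; luminescence (ATP).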
GPT2 inh = Primary qHTS assay for inhibitors of Glutamate pyruvate transaminase 2 (GPT2) | AID 1671188, 2021 | 100,000 compounds, 0.25% hits | Potency, µM (highest dose often 57.7 µM), for the others: top-dose activity change, negative = inhibition, most hits filed as inhibitors | Recombinant GPT2, coupled pyruvate oxidase/HRP Amplex Red fluorescence | Alanine aminotransferase 2 (Homo sapiens), Q8TD30; note: nearly all actives have a fitted effect of over 60% in size
Target sequence (Q8TD30 whole entry, looked up): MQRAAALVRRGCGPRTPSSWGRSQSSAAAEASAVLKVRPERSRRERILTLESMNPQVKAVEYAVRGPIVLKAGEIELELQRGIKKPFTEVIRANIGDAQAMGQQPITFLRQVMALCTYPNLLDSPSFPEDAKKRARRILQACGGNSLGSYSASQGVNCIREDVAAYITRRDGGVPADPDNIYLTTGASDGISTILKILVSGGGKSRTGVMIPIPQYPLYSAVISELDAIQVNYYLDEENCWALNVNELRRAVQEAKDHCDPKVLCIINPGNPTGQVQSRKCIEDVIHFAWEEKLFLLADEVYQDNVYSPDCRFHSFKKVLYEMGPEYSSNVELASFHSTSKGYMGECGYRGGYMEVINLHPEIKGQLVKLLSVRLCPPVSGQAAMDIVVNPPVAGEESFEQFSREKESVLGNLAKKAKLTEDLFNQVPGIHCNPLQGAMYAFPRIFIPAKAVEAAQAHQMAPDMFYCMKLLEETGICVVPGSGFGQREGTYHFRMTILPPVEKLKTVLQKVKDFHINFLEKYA
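Inhibition is scored from Amplex Red fluorescence generated when pyruvate oxidase and HRP act on pyruvate released by GPT2. Reactions contain 10ng/uL enzyme, 250uM a-KG and 2mM L-alanine and run 30 min at room temperature.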
Luciferase inh = Firefly luciferase inhibition profiling of diverse chemical library using quantitative high-throughput screening | Luciferin 4-monooxygenase (Photinus pyralis), P08659 | purified P. pyralis luciferase, luminescence, biochemical | Potency, µM (highest dose often 115 µM), usual class: inhibitors | 76,000 compounds, 2.5% hits; note: nearly all actives have a fitted effect of over 65% in size
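Luminescence read by CCD imaging after purified firefly luciferase (10nM final) was added to substrate buffer holding 10uM D-luciferin and 10uM ATP, pH 7.5, pre-dosed with compound.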
3T3 cytotox = Cytotoxic Profiling in NIH 3T3 Cell Line of Diverse Libraries Using Quantitative High-Throughput Screening | NIH 3T3 viability, CellTiter-Glo ATP luminescence, 48-72 h | Potency, µM (series often up to 96.7 µM), for the others: at the highest dose activity change, negative = cytotoxicity, usual class: inhibitors | 94,000 compounds, 4.3% hits | AID 1345082, 2018; note: nearly all actives have a fitted effect of over 55% in size
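Mouse fibroblast NIH 3T3 cells, 400 per well, received compound via pintool and were incubated for 48 or 72 hr prior to CellTiter-Glo ATP luminescence measurement.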
hNpr1 antagonist = Natriuretic polypeptide receptor (hNpr1) antagonism - Primary qHTS; Atrial natriuretic peptide receptor 1 (Homo sapiens), P16066; HEK293 hNpr1 GloSensor cGMP, ANP-stimulated luminescence; Potency, µM (highest dose often 46.3 µM), for the others: at the highest dose activity change, negative = inhibition, most hits filed as inhibitors; 76,000 compounds, 1.6% hits; calls by dose curve; note: nearly all actives have a fitted effect of over 60% in size
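Compound pre-incubated 30 min at room temperature on GloSensor-loaded HEK293 cells stably carrying hNpr1 and the pGS-40F cGMP biosensor. Stimulation uses hNppA at 0.1 nM final; luminescence is taken at baseline and 20 min post-agonist.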
Numbers without * were called inactive; i = inactive; ? = inconclusive; nt = no result given; ! = not confirmed by another sample; [ ] = another dose, or the depositor's remark. Unless noted, calls come from the whole dose curve; as a rule, active = well fitted curve in the direction sought with a large enough effect; inconclusive = small, poorly fitted or top-dose-only effect, or another doubt; inactive = no such curve, though single readings can be large; an effect the other way counts as inactive or inconclusive. % is set by controls: 0 for no effect and ±100 for the full control effect; potency is the fitted concentration of half-maximal effect.

SMILES | HEK cytotox | GPT2 inh | Luciferase inh | 3T3 cytotox | hNpr1 antagonist
COCc1ccc2c(c1)c(OC(C)(C)C(=O)N1CCN(C)CC1)nn2Cc1ccccc1 | ? | -5.9%[88.5 µM] | i | ? | -24.5%[70.6 µM]
CC(=O)N1CCN(c2cc(-c3noc([C@@H]4CCCN4Cc4ccc(N(C)C)cc4)n3)ccn2)CC1 | 17.8µM* | -1.6% | i | -29.5% | -0.7%
Cc1ccc(C(=O)N[C@@H]2CN(Cc3ccncc3)C[C@H]2CN(C)C)cc1C | 25.1µM* | 2.4% | i | -26.4% | 3.0%
CC(C)OC(=O)N1CCC(Oc2ccc3c(cnn3CCC(=O)O)c2)CC1 | 4.0%[172 µM] | -7.0%[88.5 µM] | i | ? | 1.3%[70.6 µM]
O=C1OC[C@@H]2CCN(Cc3ccccc3Cl)Cc3ccc(F)cc3N12 | 70.8µM* | -5.5%[88.5 µM] | i | -24.1%[174 µM] | -1.5%[70.6 µM]
O=C(c1ccn[nH]1)N1CCc2n[nH]c(=O)n2CC1 | i | -6.0% | i | 3.8% | 2.5%
OCC1CNCCC12CCN(Cc1ccc3ccccc3c1)CC2 (configuration not stated) | 28.2µM* | 3.6% | i | 44.7µM* | -4.3%
COCCC(=O)N1CC(Oc2ccc(-c3noc(-c4ccccc4)n3)cc2)C1 | 22.4µM* | -0.2% | 12.6µM* | ? | 20µM*
CC1=C[C@@H](CNC(=O)CCC(=O)O)[C@H](C(C)C)C[C@H]1CC(=O)N(C)Cc1ccccc1 | -7.1%[172 µM] | i | i | -13.8%[174 µM] | -0.2%[70.6 µM]
O=C(c1cccc(OC(F)(F)F)c1)N1CCN(c2cc(-c3ccc(F)cc3)[nH]n2)CC1 | ? | -3.4% | i | 35.5µM* | ?
Cc1cc2nc3n(c(=O)c2n1CC(=O)Nc1ccc(F)cc1)CCC3 | -18.1% | i | i | -6.3% | 0.0%
CC1=C(C(=O)OC(C)C)C(c2ccc(C)cc2)N2C(CC(=O)N3CCCCC3)=CSC2=N1 (configuration not stated) | ? | i | i | ? | -17.4%
CNC(=O)CCn1ncc2cc(OC3CCc4cccc(-c5ccc(O)c(F)c5)c43)ccc21 (configuration not stated) | ? | i | i | 39.8µM* | 1.7%
Cc1cc(OCCN(C)C)c(C)c2c1CC[C@@H]([C@H](C)C(=O)NCc1cccs1)C2 | 56.2µM* | i | i | 63.1µM* | 5.4%[70.6 µM]
Cc1cccc(S(=O)(=O)N2CCc3c(C(=O)NCCCN4CCCCC4)cccc32)c1 | ? | -14.4% | i | ? | 0.8%
COc1cccc2ccc(-c3nccn3CC3(CO)CCOCC3)nc12 | i | 4.5% | i | -8.3% | -0.9%
Cc1nc(C)c(C(=O)N2CCC(Oc3ccc(-c4noc(C5CC5)n4)cc3)C2)s1 (configuration not stated) | 20µM* | i | i | ? | ?
O=C(Cn1nc2c(cc1=O)CCCCC2)NCCCc1nnc2ccccn12 | -2.5% | -4.0% | i | i | -2.0%
Cc1nc2n(c1C(=O)Nc1cccc(Cl)c1C)CCC(Nc1ccc(F)cc1)C2 (configuration not stated) | 89.1µM* | 0.9%[88.5 µM] | i | ? | -0.8%[70.6 µM]
Cn1ncc2c(C(=O)Nc3cccc(C(F)(F)F)c3)cc(-c3ccc(C(F)(F)F)cc3)nc21 | 11.2µM* | nt | nt | 7.94µM* | nt
O=C(NCC1Cn2cccc2C(=O)N1Cc1cccnc1)c1n[nH]c(=O)c2ccccc12 (configuration not stated) | -2.9% | i | i | 39.8µM* | -1.6%
O=C(Cc1ccc(F)cc1)N1CCCCC12Cc1ccccc1NC2=O (configuration not stated) | i | i | i | -14.5%[138 µM] | 0.0%[70.6 µM]
Cc1cc(Cn2cc3c4c(cccc42)[C@H](CC(C)C)N[C@H](C(=O)O)C3)no1 | -11.4%[172 µM] | 2.5%[88.5 µM] | i | -14.0%[138 µM] | 2.3%[70.6 µM]
CN1[C@@H](CCC(=O)NCc2cccnc2)CNC(=O)[C@@H]2[C@H]1CCN2Cc1nc2ccccc2n1C | -8.7% | i | i | -12.6% | 3.6%
COC(=O)[C@@H]1Cc2c([nH]c3ccccc23)[C@H]2C[C@@H](N3CCCCC3)C[C@@H](c3ccccc3F)N21 | 22.4µM* | -7.0% | i | ? | 1.5%
SMILES | HEK cytotox | GPT2 inh | Luciferase inh | 3T3 cytotox | hNpr1 antagonist
COCCNc1ncc(-c2ccc(OC)cc2)c2c1OCC2 | ? | -1.3%[88.5 µM] | 44.7µM* | ? | 5.1%[70.6 µM]
COC(=O)c1ccccc1Nc1nc(-c2ccccc2)no1 | 10.4% | ? | 14.1µM* | i | -8.7%
O=C(CNC(=O)c1cccc(-c2ccc(C(F)(F)F)cc2)c1)NCc1cccs1 | 39.8µM* | i | nt | ? | nt
COc1ccccc1CN1CCOc2cc([S+](=O)([O-])N(C)C)ccc2C1 | 89.1µM* | -7.1%[88.5 µM] | i | ? | -6.6%[70.6 µM]
CC(C)NC(=O)C[C@@H]1CCNC[C@@H]1Cc1cc(CC2CCCCC2)on1 | ? | i | i | 100µM* | -1.3%[70.6 µM]
Cc1ccc(C)c(C(=O)N2CCN(C(=O)c3nnn4c3COC(c3ccccc3)C4)CC2)c1 (configuration not stated) | 39.8µM* | -1.0% | i | -15.0% | -22.4%
CCN(Cc1nc2ccccc2[nH]1)CC1CCCN(CCc2cccc(F)c2)C1 (configuration not stated) | ? | -11.6% | i | ? | -14.7%
COc1cccc(-c2cc(-c3c(C)noc3C)cc3c2C(=O)N(C)C3)c1OC | ? | -8.5%[88.5 µM] | i | ? | -0.6%[70.6 µM]
COc1ccc(C(=O)N2CCOCC3(CN(Cc4ccccc4)C3)C2)c(OC)n1 | 44.7µM* | 0.9%[88.5 µM] | i | 31.6µM* | 3.4%[70.6 µM]
CC(C)c1nc2c(c(-c3ccc(Cl)cc3)n1)CCN(Cc1ccccc1)CC2 | ? | 0.9% | nt | -14.1% | nt
CNCC[C@H](Oc1cccc2ccccc12)c1cccs1 | nt | 9.68µM*! | nt | nt | nt
CCc1cccc(NC(=O)c2ccc3c(c2)N(C)C2CCCN2C3=O)c1 (configuration not stated) | ? | i | 25.1µM* | ? | 0.0%
CN(CC1CCOCC1)C(=O)NCCc1ccccc1 | 5.5% | i | ? | i | 1.4%
COCc1ccc2c(c1)c(OC(C)(C)C(=O)NC(C)C)nn2Cc1cccnc1 | -16.9%[172 µM] | 2.5%[88.5 µM] | i | ? | -1.5%[70.6 µM]

Compound activity deposited in PubChem BioAssay by National Center for Advancing Translational Sciences (NCATS).
